# Screening results (PubChem)
# Sampled rows, rich in hits. Any-hit rate of the full collection: about 4%.
# TRPM1 prom inh = MITF TRPM1 promoter inhibition in SK-MEL-5 cells; SK-MEL-5 TRPM1 promoter luciferase, 24 h; inhibition, % at 12.5 µM; 0.83% of 330,000 active; AID 488899;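 active means mean inhibition across replicates of 60% or more, whatever share of single replicates reaches that level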
# LMP1 NFkB inh = Epstein-Barr LMP1 NF-kappaB reporter inhibition. inhibition, % at 12.5 µM. 0.69% of 350,000 active. LMP1-induced NF-kappaB luciferase reporter cells, luminescence; in the data active means inhibition above about 41%;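 further: 0% = neutral control wells and 100% = reference inhibitor control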
# esBAF inh = blocks esBAF chromatin remodeling in mouse ES cells; Bmi1-luciferase knock-in reporter, 24 h; 100% = twice the neutral-well signal; reporter increase, % at 12.5 µM; 2% of 350,000 active; in the data active means activation above about 40%;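 further: 0% = median of the plate's neutral control wells and 100% = double that signal; a rise in the Bmi1 reporter signal indicates esBAF inhibition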
# MITF TRPM1 HTS = activators of MITF-driven TRPM1 promoter activity in SK-MEL-5 cells; SK-MEL-5 TRPM1-promoter luciferase, 24 h; % of positive control, neutral wells = 0; activation, % at 12.5 µM; 0.75% of 300,000 active;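 active means mean activation of at least 80% with every replicate also reaching 80%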;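 further: 0% = neutral control wells and 100% = parthenolide positive control wells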
# Wnt bcat act = activators of Wnt/beta-catenin signaling; Wnt/beta-catenin reporter cell assay, activator, plate reader; 1.2% of 300,000 active; activation, % at 9.35 µM; in the data active means activation above about 30%, passing the limit was not always enough;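 further: 0% = neutral control wells and 100% = positive control wells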
# C2C12 statin = protects C2C12 myotubes from simvastatin toxicity; ATP luminescence, 48 h; scaled: DMSO 0, geranylgeraniol control 100; rescue of ATP level, % at 7.49 µM; 0.78% of 330,000 active; AID 602340;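 active means mean ATP rescue above about 67%, or every replicate alone reaching that limit, limit read from the data, passing the limit was not always enough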;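 further: myotubes were challenged with 10 µM simvastatin during compound exposure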
# An asterisk follows results filed as active; nt = no result shown.
SMILES,TRPM1 prom inh,LMP1 NFkB inh,esBAF inh,MITF TRPM1 HTS,Wnt bcat act,C2C12 statin
c1cc2c(cc1C1=NNC(=NC3CC3)SC1)OCCO2,94.6*,84.0*,-83.9,-94.3,-6.6,-41.9
O=C(Nc1cccc(Cl)c1)Nc1cc(S(=O)(=O)N2CCCCC2)ccc1Cl,80.3*,4.1,nt,-77.6,-12.9,nt
Cc1ccc(NC(=O)CCc2ccccc2)cc1C,nt,-17.1,52.2*,nt,1.6,1.6
Nn1c(SCC(=O)Nc2ccc(N3CCOCC3)cc2)nnc1C1CC1,-2.5,-1.7,7.8,6.5,1.3,0.3
CSc1ccc(C2NC(=O)c3ccccc3N2)cc1 (configuration not stated),-14.8,-15.4,64.9*,nt,23.1,-10.5
O=C(N/N=C/c1ccc([N+](=O)[O-])s1)c1ccccc1Br,90.3*,7.9,-65.1,-89.6,-3.5,26.8
CCCN1Cc2cccc(C(=O)NCc3cccs3)c2C1=O,10.9,-4.0,0.2,-12.8,-3.3,22.7
COC(=O)C1=C(O)/C(=C\c2ccc(CNC(=O)C(=O)Nc3ccc(C)cc3)o2)N=C1C,9.3,-12.5,nt,-7.1,nt,nt
Cn1c(/C=C/c2ccccc2)nc2ccccc2c1=O,-15.7,-17.7,34.0,25.7,17.5,-4.3
COc1ccccc1-c1ccc(NC2CCCC2)nn1,-31.5,-16.7,63.4*,33.2,nt,-9.1
COc1ccc(C(=O)Nc2ccccc2C(=O)NC(Cc2ccc(O)cc2)C(=O)NNC(=O)c2ccccc2Cl)cc1 (configuration not stated),-10.1,-0.5,-2.1,9.7,-2.8,111.8*
COCc1ccc(CN2CCC(n3nccc3NC(=O)CCOc3ccccc3)CC2)o1,11.5,-2.5,-2.1,-10.5,-1.5,1.6
CN(C)C(=O)c1ccc(-c2ccc3c(c2)[C@H]2[C@H](CCN2C(=O)c2ccccc2)[C@@H](CO)N3)cc1,nt,nt,1.2,nt,nt,6.6
Cc1nnc(N2CCN(c3ccccc3)CC2)[nH]c1=O,4.6,4.8,-3.3,nt,6.3,97.7*
C[C@@H]1CCCCO[C@H](CN(C)S(=O)(=O)c2cn(C)cn2)[C@H](C)CN([C@@H](C)CO)C(=O)c2cc(NS(C)(=O)=O)ccc2O1,nt,nt,-0.2,nt,nt,nt
Cc1c(NC(=O)c2cccc(NC(=O)Cc3ccc(F)cc3)c2)c(=O)n(-c2ccccc2)n1C,-14.2,1.7,5.4,16.9,3.1,13.7
c1cc2c(cc1C1CCCCC1)c1c3n2CCCNC3CCC1 (configuration not stated),98.9*,-36.2,nt,-98.5,nt,nt
CC[N+]1(CC)CC2=Cc3c(ccc4ccccc34)CC2C1 (configuration not stated),7.4,0.1,5.3,-4.2,nt,-42.4
COc1cccc(S(=O)(=O)NCc2ccc(C(=O)Nc3ccc(C)cc3)cc2)c1,1.7,0.3,7.9,-1.1,nt,94.8*
O=C(Nc1ccc2c(c1)[C@@H]1C[C@@H](CC(=O)N3CCOCC3)O[C@@H](CO)[C@@H]1O2)NC1CCCCC1,nt,nt,1.0,nt,nt,-3.6
C=CCSc1nnc2c(n1)OC(C)=Nc1ccc(Br)cc1-2,17.6,-5.3,nt,-19.2,-1.9,nt
O=C1/C(=C/c2cccnc2)Sc2ccccc21,6.8,-1.6,6.4,-6.3,nt,93.0*
Cc1ccccc1-c1ccc([C@@H]2[C@H](CO)N3CCCCN(CC4CC4)C[C@@H]23)cc1,nt,nt,-7.0,nt,nt,6.9
CCOC(=O)C1(Cc2ccc(OC)cc2)CCN(C(=O)Cc2cccnc2)CC1,-20.8,-6.4,nt,21.8,8.1,nt
CCc1nc(-c2ccc(-c3ccc(OC)cc3)nc2OC)no1,-19.4,-16.7,10.1,12.5,56.0*,-24.2
SMILES,TRPM1 prom inh,LMP1 NFkB inh,esBAF inh,MITF TRPM1 HTS,Wnt bcat act,C2C12 statin
CN(CC(=O)Nc1ccccc1Cl)C(=O)COC(=O)c1nc(Cl)c(Cl)c(Cl)c1Cl,73.5*,-12.3,nt,-72.6,14.3,nt
CCCCCNC(=O)C(C1CC1)n1c(=O)c(-c2ccccc2)nc2ccccc21 (configuration not stated),nt,nt,nt,nt,-0.8,nt
CN(C)/C=C1\C(=O)N(c2ccc(Cl)cc2)CS1(=O)=O,-32.8,-17.0,31.6,35.5,nt,1.1
CCOc1ccc2nc3cc(N=Nc4ccc(N)nc4N)ccc3c(N)c2c1,72.8*,-40.0,nt,-73.6,nt,nt
Cc1ccc(C(=O)NCCN(C)C)c(C)c1,0.5,5.6,-0.1,0.1,3.1,23.8
O=C(C1CCN(S(=O)(=O)c2ccc3ccccc3c2)CC1)N1CCN(c2ncccn2)CC1,7.7,7.3,-7.1,-9.1,-1.3,-31.6
N/C(=N\OC(=O)Cc1ccccc1)c1ccccn1,-7.0,-4.4,nt,6.6,nt,nt
O=C(NCc1cccnc1)/C(=C/c1ccc(-c2ccc(Cl)cc2)o1)S(=O)(=O)c1ccccc1,93.1*,-51.7,-8.8,-92.6,-14.8,23.3
